# Compounds with a hit are over-represented: about 2.9% of the library has one in this group of screens.
# cytoskel mod: modifiers of cytoskeleton assembly. HUVEC TNFa F-actin phalloidin imaging, high content. inhibition, % at 2 µM. 91,000 compounds, 0.18% hits. AID 836;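 active = inhibition above the batch mean plus 3 SD and confirmed as a hit by visual image inspection, cut at about 30% in these data, passing the limit was not always enough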
# E-sel TNF inh: blocks E-selectin expression induced by TNF alpha; 120,000 compounds, 0.71% hits; HUVEC TNFa-induced E-selectin immunofluorescence, high content; inhibition, % at 2 µM;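 active = inhibition above the batch mean plus 3 SD, and confirmed as a hit on visual image review, cut at about 43% in these data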;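 note: 0% = TNF-stimulated DMSO wells and 100% = unstimulated control wells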
# ERb coact inh: ER-beta (human) coactivator binding inhibition; Q92731; TR-FRET ER-beta LBD / SRC1-Cy5 peptide binding; receptor agonist-loaded with 1 µM estradiol; inhibition, % at 25.6 µM; 86,000 compounds, 1.3% hits;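 active = compounds whose percent inhibition of the receptor-coactivator binding signal exceeds about 50% in the single-dose screen, limit read from the data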;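 note: 0% = receptor plus peptide wells without compound and 100% = peptide-only wells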
# Target sequence (Q92731 whole entry, looked up, the tested form may be a part): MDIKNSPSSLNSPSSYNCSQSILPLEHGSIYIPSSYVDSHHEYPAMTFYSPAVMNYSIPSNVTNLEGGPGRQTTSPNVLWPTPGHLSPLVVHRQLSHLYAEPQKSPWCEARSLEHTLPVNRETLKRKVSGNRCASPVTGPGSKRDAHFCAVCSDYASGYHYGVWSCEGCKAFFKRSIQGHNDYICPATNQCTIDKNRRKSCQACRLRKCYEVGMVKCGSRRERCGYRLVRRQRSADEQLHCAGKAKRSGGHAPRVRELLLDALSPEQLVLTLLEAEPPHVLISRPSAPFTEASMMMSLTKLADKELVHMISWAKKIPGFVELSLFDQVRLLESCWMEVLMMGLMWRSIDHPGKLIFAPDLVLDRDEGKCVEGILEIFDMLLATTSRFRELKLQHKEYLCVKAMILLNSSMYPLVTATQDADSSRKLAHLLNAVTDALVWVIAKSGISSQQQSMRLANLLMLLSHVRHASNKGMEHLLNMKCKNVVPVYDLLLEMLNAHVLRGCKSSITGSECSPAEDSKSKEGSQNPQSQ
# Candida biofilm: kills Candida albicans biofilms; C. albicans biofilm + clotrimazole, Alamar Blue; 85,000 compounds, 0.14% hits; AID 834; inhibition, % at 6 µM;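 active = inhibition above 20%; inactive = inhibition below 20%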;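 note: preformed 24 hr biofilms exposed to compound for 48 hr; 0% = biofilm without compound and 100% = blank killed by clotrimazole plus chlorhexidine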
# ERa coact inh: blocks coactivator binding to human estrogen receptor alpha; 86,000 compounds, 1.7% hits; TR-FRET ER-alpha LBD / SRC-1 peptide, estradiol-bound; AID 629; inhibition, % at 25.6 µM; in the data active = inhibition above about 50%;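 note: 0% = receptor plus peptide control and 100% = peptide only without receptor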
# ERa SRC1 pot: enhances coactivator binding to human estrogen receptor alpha; TR-FRET ERalpha-LBD/SRC-Cy5 coactivator binding, 2 h; 100 = basal binding, no effect; coactivator binding (% of control), % at 25.6 µM; 86,000 compounds, 1.3% hits; P03372; in the data active = activity above about 200%;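 note: binding measured in presence of low estradiol as agonist stimulus; 0% = peptide alone without receptor and 100% = receptor with peptide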
# * = called active by the depositor; . = not tested or not shown; [ ] = dose if it differs, or a comment.
SMILES,cytoskel mod,E-sel TNF inh,ERb coact inh,Candida biofilm,ERa coact inh,ERa SRC1 pot
O=P1(NCc2ccco2)COc2ccccc2OC1,21.5,22.2,2.1,5.9,-1.0,211.0*[fluorescence artefact?]
COC(=O)C[C@]1(C(=O)OC)CN(C#N)N(c2ccc(Cl)cc2)C12c1ccccc1-c1ccccc12,22.7,88.5*,0.6,6.8,-6.2,97.5
CCOc1ccc2[nH]c(=O)c(CN(CCO)C3(c4nnnn4C4CCCCC4)CCCCC3)cc2c1,-15.4,-9.7,-1.4,11.2,11.7,239.2*
CCN(CC)P(=O)(NC(=O)C(Cl)(Cl)Cl)N(CC)CC.[Cl-].[Cl-].[Cl-].[Nd+3],.,15.7,50.3*[fluorescence artefact?],3.6,69.2*[fluorescence artefact?],95.4
O=S1(=O)CCN(CCc2c[nH]c3ccccc23)CC1,.,99.8*,.,.,.,.
COC(=O)[C@@H]1[C@@H](C(=O)OC)C2(c3ccccc3-c3ccccc32)N(c2ccc(Cl)cc2)N1C#N,-12.9,11.8,-6.4,-5.9,-6.0,96.9
CN1C(=O)N(C)C(=O)C(CCc2ccncc2)(Cc2ccc3c(c2)OCO3)C1=O,-19.5,-11.2,-0.6,2.5,-7.0,103.8
CCN1CCN(Cc2ccccc2C)CC1,.,95.1*,-0.3,-2.9,4.9,100.7
CCN1CCN(Cc2ccc(C)cc2)CC1,.,95.3*,9.8,8.4,-3.8,113.4
CN1CCC2(CC1)CC(NC=O)c1ccccc1O2 (stereo not drawn),.,15.5,.,.,.,.
CN(C)C(=S)SSC(=S)N(C)C,.,85.6*,.,.,.,.
CN1CCN(c2ccc(N)cc2)CC1,-4.9,-0.6,90.6*[fluorescence artefact?],7.0,84.0*[fluorescence artefact?],13.5
N=C1c2ccccc2CN1CC(=O)c1ccccc1,.,0.4,.,.,.,.
CCN1CCC2(CC1)NC(CO)(CO)CO2,3.4,-10.9,4.0,9.8,-6.8,116.5
CCN1CCN(Cc2ccc(C)cc2C)CC1,.,3.7,1.1,12.8,-12.8,123.2
c1ccc2cc3cc4ccccc4cc3cc2c1,.,.,8.0,13.6,-4.6,109.4
CC1CCC(NCC(O)c2ccccc2)CC1 (stereo not drawn),-7.6,-3.1,-3.8,-1.9,0.8,293.8*[fluorescence artefact?]
CN1C2CCC1/C(=C/c1ccccn1)C(=O)/C2=C\c1ccccn1,.,96.4*,.,.,.,.
Cn1cccc1/C=C1/C(=O)NC(=O)N(Cc2ccccc2)C1=O,.,61.4*,.,.,.,.
COc1ccc2[nH]c(C)c(CCN3CCC(=O)C(C)C3C)c2c1 (stereo not drawn),.,.,63.6*[fluorescence artefact?],-6.8,41.2,83.0
CCNc1cc(N2CCNCC2)ccc1[N+](=O)[O-],.,-33.4,.,.,.,.
O=C(COc1ccccc1)N1CCN(CC(O)COc2ccccc2)CC1 (stereo not drawn),34.7*,.,2.3,4.6,4.8,102.7
Cc1ccc(C(C)C)c(OCC(=O)N2CCN(Cc3nc4cc([N+](=O)[O-])ccc4n3C)CC2)c1,.,17.2,.,.,.,.
CCCC(=O)c1c(O)[nH]c(=O)[nH]c1=O,-13.3,14.5,1.9,4.2,4.6,122.4
CN1C(=O)C(=Cc2ccc(N(C)C)c([N+](=O)[O-])c2)C(=O)N(C)C1=O,.,15.5,.,.,.,.
SMILES,cytoskel mod,E-sel TNF inh,ERb coact inh,Candida biofilm,ERa coact inh,ERa SRC1 pot
Cc1ccc(C(=O)n2cc(CCN3CCS(=O)(=O)CC3)c3ccccc32)cc1,-0.2,13.0,.,.,.,.
Cn1cccc1CN1CCN(C(=O)COc2ccccc2)CC1,-2.3,6.3,93.1*[fluorescence artefact?],1.4,0.2,101.4
NC(=O)CN1C2CCC1CC(NC(=O)C1CC1)C2 (stereo not drawn),-33.3,.,-3.0,6.2,-13.0,138.9
COc1cc(CN2CCN(C(=O)COc3ccccc3)CC2)cc(OC)c1OC,33.3,26.2,5.8,9.7,-10.4,104.1
COC(=O)N(c1ccccc1)P1(=S)OCCO1,.,.,-15.8,6.6,1.5,103.3
CC(=O)NC1CC2CCCC(C1)N2 (stereo not drawn),67.2*,-11.7,-3.3,3.2,-1.8,124.5
CCN1CCC2(CCNC2)C1 (stereo not drawn),11.7,97.9*,-8.6,5.4,-6.3,126.7
Cc1oc(-c2cccs2)nc1CSCC(=O)N1CCC2(CC1)OCCO2,-11.7,67.5*,20.1,6.6,3.6,96.7
CC(C)COc1ccc(C2(C#N)CC[N+](C)(C)CC2)cc1,-20.6,-7.2,.,.,.,.
CC(C)(C)NC(=O)NC(=O)CN1CC=C(c2ccccc2)CC1,.,-27.9,.,.,.,.
CCOC(=O)N(c1ccccc1)P1(=S)OCCO1,45.8,79.4*,6.3,6.1,11.5,74.6
CC(=O)NC1CC2CCC(C1)N2 (stereo not drawn),6.3,.,23.9,1.5,14.7,106.6
COc1ccc(S(=O)(=O)N2CC3CC(C2)c2cccc(=O)n2C3)cc1 (stereo not drawn),.,12.3,.,.,.,.
C[C@]12CCC(=O)C=C1CCC1C2CC[C@@]2(C)C1CC[C@@]2(O)CC#N (stereo partly drawn),.,-99.8,54.4*,5.1,1.2,96.8
O=C(COc1ccccc1)N1CCN(C/C=C/c2ccccc2)CC1,0.4,-52.2,-4.8,7.1,-5.3,110.0

# Screening results (PubChem BioAssay)
